MITF inh: blocks MITF activity; TRPM1 promoter luciferase, luminescence, 24 h; 0.28% of 37,000 active; inhibition, % (concentration not given with the values); in the data active = inhibition above about 85%;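 also: human melanocyte line stably carrying TRPM1 promoter luciferase reporter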
NOMO-1 viab: STK33 inhibitor candidate reducing NOMO-1 cell viability; NOMO-1 AML viability, CellTiter-Glo luminescence, 72 h; inhibition, % (concentration not given with the values); 7.5% of 37,000 active; in the data active = inhibition above about 80%
Hedgehog inh: Sonic Hedgehog pathway inhibition | Shh-LIGHT2 Gli-luciferase reporter, 30 h | inhibition, % (no concentration beside the values) | 2.1% of 22,000 active | AID 2313;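 active = mean inhibition across valid replicates above about 65%, limit read from the data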;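 also: pathway switched on by Shh-conditioned medium diluted 1 in 25 in low serum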
* hit, by the source's call; u = inconclusive; x = not tested or not shown. A selection: hits, their analogues and other compounds. The true share with any hit is near 7.9%.

SMILES	MITF inh	NOMO-1 viab	Hedgehog inh
Cc1noc(C)c1S(=O)(=O)Nc1ccc2c(c1)CC(=O)N([C@@H](C)CO)C[C@@H](C)[C@@H](CN(C)CC1CCCCC1)O2	1	-2	5
CSc1cccc(NC(=O)CN(C)S(=O)(=O)c2ccc3ccccc3c2)c1	-31	-13	x
C[C@H]1CN([C@@H](C)CO)C(=O)c2cccc(NC(=O)Nc3ccc(F)cc3)c2O[C@H]1CN(C)Cc1ccc(Cl)c(Cl)c1	22	41	-6
Cc1cc(C)nc(N(C#N)CC(=O)N2c3ccccc3CCc3ccccc32)n1	-10	12	x
CC(=O)O[C@H]1C[C@@H](OC(C)=O)C(C)(C)C2C[C@@H](OC(C)=O)[C@]3(C)C([C@H](OC(C)=O)C[C@@]4(C)[C@H](c5ccoc5)OC(=O)[C@H]5O[C@]543)[C@]21C (stereo not given in full)	8	40	36
C[C@@H]1CN([C@@H](C)CO)C(=O)c2cc(NC(=O)Nc3ccccc3)ccc2O[C@@H]1CN(C)C(=O)Nc1cccc2ccccc12	-22	67	17
C[C@H]1CN([C@@H](C)CO)C(=O)Cc2cc(NC(=O)Nc3cccc4ccccc34)ccc2O[C@@H]1CN(C)Cc1ccc(Oc2ccccc2)cc1	19	116*	-48
C[C@H]1CN([C@@H](C)CO)C(=O)c2cccc(NC(=O)NC3CCCCC3)c2O[C@H]1CN(C)Cc1ccc(Cl)c(Cl)c1	41	40	-33
c1ccc2[nH]c(-c3nc4ccccc4s3)nc2c1	86*	127*	21
C[C@@H]1CN([C@@H](C)CO)C(=O)c2cc(NS(=O)(=O)c3ccccc3)ccc2O[C@@H]1CN(C)Cc1ccc(-c2ccccc2)cc1	40	115*	x
c1cn2c3c(n1)CCCc3c1cc(C3CCCCC3)ccc12	-28	123*	14
CC(C)NC(=O)Nc1ccc2c(c1)CC(=O)N([C@@H](C)CO)C[C@H](C)[C@H](CN(C)C(=O)Nc1ccc3c(c1)OCO3)O2	-6	-17	65*
C[C@@H]1CN([C@@H](C)CO)C(=O)c2cc(NC(=O)NC3CCCCC3)ccc2O[C@@H]1CN(C)Cc1ccc(Cl)c(Cl)c1	32	22	20
C[C@@H]1CN([C@@H](C)CO)C(=O)c2cc(NS(=O)(=O)c3ccc(F)cc3)ccc2O[C@@H]1CN(C)Cc1ccc(Oc2ccccc2)cc1	29	112*	x
C[C@H]1CN([C@@H](C)CO)C(=O)c2cccc(NC(=O)Nc3ccc(C(F)(F)F)cc3)c2O[C@@H]1CN(C)Cc1ccc(C(F)(F)F)cc1	30	113*	-13
COc1ccc(-c2cc(C(F)(F)F)nc(SCC(=O)Nc3ccc(Cl)cc3Cl)n2)cc1	19	15	x
CC1(C)ONC(=O)N(c2ccccc2)C1=O	-14	9	-11
C[C@@H]1CN([C@@H](C)CO)C(=O)c2cccc(NC(=O)Nc3ccc4c(c3)OCO4)c2O[C@@H]1CN(C)S(=O)(=O)c1ccccc1	-11	52	-49
Cn1c(SCC(=O)c2ccc(Cl)cc2)nnc1-c1ccccc1O	-30	17	x
CCn1c(SCc2nc3ccccc3[nH]2)nc2sc(C)c(C)c2c1=O	18	23	x
N#Cc1cc2c(nc1SCC(=O)Nc1ccccc1OC(F)(F)F)CCCC2	-11	-3	x
O=C(CN1C(=O)/C(=C\c2ccc(F)cc2)N=C1c1ccccc1)c1ccco1	-55	24	-40
CCn1c(SCC(=O)c2cccc([N+](=O)[O-])c2)nnc1-c1ccc(Cl)cc1Cl	11	43	x
CC1=CCC[C@@H]2[C@](CCc3ccoc3)(C(=O)O)[C@H](C)CC[C@@]12C	-7	26	-47
COC(=O)Nc1nc2ccc(C(=O)c3cccs3)cc2[nH]1	7	94*	62
SMILES	MITF inh	NOMO-1 viab	Hedgehog inh
C[C@@H]1CN([C@H](C)CO)C(=O)c2cccc(NS(=O)(=O)c3cccs3)c2O[C@H]1CN(C)Cc1ccc(C(=O)Nc2ccccc2N)cc1	-11	44	x
C[C@@H]1CN([C@H](C)CO)C(=O)Cc2cc(NC(=O)CCN3CCOCC3)ccc2O[C@@H]1CN(C)S(=O)(=O)c1ccccc1	-2	16	-9
C[C@@H]1CN([C@@H](C)CO)C(=O)c2cccc(NC(=O)C3CCOCC3)c2O[C@@H]1CN(C)S(=O)(=O)c1ccccc1	0	26	-22
CC(C(=O)Nc1cccnc1)N(c1ccc(Cl)cc1)S(C)(=O)=O (stereo not given)	-7	-12	x
Cc1ccc(C)c(NC(=O)Cn2cnc3ccccc3c2=O)c1	2	23	x
C[C@H](CO)N1C[C@H](C)[C@H](CN(C)Cc2ccc(C(F)(F)F)cc2)Oc2ccc(NC(=O)Nc3ccc(F)cc3)cc2CC1=O	18	113*	-14
CCN1C(=O)C=CC1=O	-7	98*	-46
CCN(CC)C(=O)c1cccc(Cl)c1	-16	8	-37
COc1ccc(CN(C)C[C@H]2Oc3ccc(NC(=O)Nc4ccc(C(F)(F)F)cc4)cc3C(=O)N([C@H](C)CO)C[C@H]2C)cc1	-12	129*	19
Cc1ccccc1N(CC(=O)O)S(=O)(=O)c1ccc(Cl)cc1	0	2	x
Cc1ccnc(SCC(=O)Nc2cccc(C(F)(F)F)c2)n1	-1	3	x
O=C(Oc1ccc(C=Nc2ccc(F)cc2)cc1)c1ccco1	-2	8	0
O=C(COc1cc(Cl)c(Cl)cc1Cl)NCc1ccco1	-58	7	x
COc1ccc(S(=O)(=O)Nc2ccc3c(c2)C(=O)N([C@@H](C)CO)C[C@@H](C)[C@H](CN(C)Cc2ccc(Cl)c(Cl)c2)O3)cc1	63	118*	x
Cc1ccc(NS(=O)(=O)c2cccc(C(=O)Nc3ccccc3)c2)cc1	0	27	x
C[C@@H]1CCCCO[C@@H](CN(C)Cc2ccc(Cl)c(Cl)c2)[C@@H](C)CN([C@H](C)CO)C(=O)c2cc(NC(=O)c3ccccc3)ccc2O1	31	122*	11
C[C@H](CO)N1C[C@H](C)[C@H](CN(C)Cc2ccc(Oc3ccccc3)cc2)Oc2ccc(NS(=O)(=O)c3ccc(F)cc3)cc2C1=O	11	13	10
CCc1cccc(NC(=O)CSc2c(C)n[nH]c2C)c1	-7	10	x
COC(=O)c1ccccc1NC(=O)COc1cc(C)c(Br)c(C)c1	-6	-4	x
C[C@@H]1CN([C@@H](C)CO)C(=O)Cc2cc(NS(=O)(=O)c3cn(C)cn3)ccc2O[C@@H]1CN(C)C(=O)NC1CCCCC1	2	-4	x
C[C@H](CO)N1C[C@H](C)[C@H](CN(C)Cc2ccc(Cl)c(Cl)c2)Oc2c(NS(C)(=O)=O)cccc2C1=O	-22	-10	u
C[C@@H]1CN([C@@H](C)CO)C(=O)c2cc(NC(=O)Nc3ccc(C(F)(F)F)cc3)ccc2O[C@H]1CN(C)S(=O)(=O)c1ccc(Cl)cc1	-17	93*	1
Cc1ccc2c(C)c(C(=O)Nc3sc4c(c3C(=O)NCc3ccco3)CCC4)oc2c1	0	103*	x
C[C@H](CO)N1C[C@H](C)[C@H](CN(C)Cc2ccc(Cl)c(Cl)c2)Oc2ccc(NC(=O)C3CCCCC3)cc2CC1=O	11	37	17
C[C@@H]1CCCCO[C@H](CN(C)Cc2ccc(C(F)(F)F)cc2)[C@@H](C)CN([C@H](C)CO)C(=O)c2cc(NS(C)(=O)=O)ccc2O1	3	15	-12
C[C@@H]1CN([C@@H](C)CO)C(=O)c2cc(NC(=O)Nc3cccc4ccccc34)ccc2O[C@@H]1CN(C)C(=O)Nc1ccc(C(F)(F)F)cc1	20	52	-37
C[C@@H]1CN([C@H](C)CO)C(=O)c2cc(NC(=O)Nc3ccc(F)cc3)ccc2O[C@@H]1CN(C)Cc1ccc(-c2ccccc2)cc1	25	92*	-106
C[C@@H]1CN([C@@H](C)CO)C(=O)c2cccc(NC(=O)Nc3ccccc3)c2O[C@@H]1CN(C)Cc1ccc(C(=O)Nc2ccccc2N)cc1	29	140*	x

High-throughput results deposited in PubChem by Broad Institute.
